MCF10A rerep = inducers of DNA re-replication in MCF 10A breast cells | MCF 10A DNA re-replication, Hoechst nuclear intensity, 48 h | Potency, µM (highest dose often 46.1 µM), for inactives: at the highest dose activity, positive = re-replication, actives largely listed as activators | hit rate 2.9% among 350,000 | AID 624296; also: potency is read from the fitted curve at half-maximal effect; % of control where 0% means no effect; nearly all actives have a fitted effect of over 50% in size
SW480 rereplic = DNA re-replication induction in SW480 cells. SW480 DNA re-replication, Hoechst DNA content imaging, 48 h. Potency, µM (series often up to 46.1 µM), for the others: at the top dose re-replication activation, hits mostly activators. hit rate 1.8% among 340,000; also: potency is read from the fitted curve at half-maximal effect; % of control where 0% means no effect; nearly all actives have a fitted effect of over 55% in size
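DNA re-replication was detected as more nuclei of elevated Hoechst intensity after 48 hr exposure to compound (23 nL pinned per well of 250 cells).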
IL1B secr inh = blocks inflammasome-driven IL-1 beta release | THP-1 LPS/ATP IL-1B secretion, AlphaLISA, 16 h; hits give low values | activity change, % at 57.5 µM | hit rate 4.7% among 360,000 | AID 743279; in the data active = activity change below about -50%; inconclusive = mostly about -30% to -49%; also: % is scaled to controls: 0 for no effect and ±100 for the full control effect
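THP-1 cells pretreated 1 hr with compounds (up to 57.5 uM final), then stimulated with LPS (250 ng/mL final) plus ATP (1.25 mM final); secreted IL-1B measured by AlphaLISA after 16 hr, decreased signal indicating inhibition.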
ATXN viability = viability counter-screen for ATXN expression inhibitors | S2 cells (HEK-293 line with an ATXN2-luciferase reporter) viability, CellTiter-Fluor protease fluorescence, 24 h | Potency, µM (titrated, usually from 56.7 µM), actives largely listed as cytotoxic | hit rate 0.49% among 400,000; also: potency is read from the fitted curve at half-maximal effect; nearly all actives have a fitted effect of over 40% in size
ATXN2 expr inh = reduces ATXN2 reporter expression in HEK-293 cells; Potency, µM (doses to about 57 µM), for the others: at the top dose activity change, negative = inhibition, hits mostly inhibitors; hit rate 0.72% among 360,000; HEK-293 ATXN2-luciferase reporter, luminescence, 24 h; also: potency is read from the fitted curve at half-maximal effect; % is scaled to controls: 0 for no effect and ±100 for the full control effect; nearly all actives have a fitted effect of over 55% in size
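ATXN2-luciferase reporter cells (luciferase flanked by upstream and downstream ATXN2 gene portions) were treated 24 h at 37 °C with compounds at up to 57 uM. SteadyGlo luminescence gave expression; GF-AFC fluorescence gave viability.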
PINK1 modulator = changes PINK1 expression. AID 624263. hit rate 0.2% among 410,000. PINK1 immunofluorescence, high-content cytometry, 24 h. Potency, µM (highest dose often 76.6 µM), inactives show at the top dose activation (PINK1 increase), hits mostly activators; active = well fitted activation curve with a large enough effect; inconclusive = small, poorly fitted or top-dose-only effect; cell line not stated here; also: potency is read from the fitted curve at half-maximal effect; % of control where 0% means no effect; nearly all actives have a fitted effect of over 65% in size
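A stable cell line was treated with compounds at 5 concentrations for 24 hours, with CCCP as control. PINK1 levels and mitochondrial localization were measured by immunofluorescence with mitochondrial, cell and nuclear markers after fixation, read by laser-scanning cytometry.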
The depositor's hits bear a star; i = inactive; ? = inconclusive; . = no result shown; [ ] = remark or other dose. In the library only some 7.1% were active in any assay of this set; here they are far more common. Unless noted, calls follow the shape of the dose curve; as a rule, active = well fitted curve in the direction sought with a large enough effect; inconclusive = small, poorly fitted or top-dose-only effect, or another doubt; inactive = no such curve, though single readings can be large; an effect the other way counts as inactive or inconclusive.

SMILES	MCF10A rerep	SW480 rereplic	IL1B secr inh	ATXN viability	ATXN2 expr inh	PINK1 modulator
CSCC[C@@H](CO)NC(=O)[C@H]1O[C@@H](n2ccc(=O)[nH]c2=O)[C@H](O)[C@@H]1O	.	.	19.4	i	1.8%	1.4%
CCCc1cc(=O)[nH]c(Nc2ccc(OCC)cc2)n1	.	.	.	.	.	0.7%
COc1cc(-c2nn3c(C4CCCCC4)nnc3s2)cc(OC)c1OC	?	0.3%[9.22 µM]	-50.8*	i	-16.5%	-2.8%
O=C(O)CCCN1C(=O)/C(=C\C(Cl)=C\c2ccccc2)SC1=S	?	3.26µM*	-95.4*	?	?	-0.3%
Nc1ccc(NC(=O)c2cc(Cl)ccc2O)c(Cl)c1	.	.	.	.	.	-0.4%
CCCSc1ncc(Cl)c(C(=O)Nc2sc3c(c2C(=O)NCC)CCCC3)n1	.	.	.	.	.	-0.3%
COc1cccc(CNC(=O)c2ccc(CNS(=O)(=O)c3ccc(C)cc3)cc2)c1	.	.	.	i	-6.6%	-5.7%
COc1ccc(/C=N/NC(=O)c2cccnc2)cc1CSc1ccccn1	13µM*	13µM*	60.4	i	4.1%	8.2%
CCCCSCCCNC(=O)C1CCN(Cc2nc(-c3ccc(CC)cc3)oc2C)CC1	.	.	.	?	3.1%	8.6%
CC(C)(C)C(=O)/C=c1\[nH]c(=O)/c(=C\c2ccccc2F)s1	0.4%	-41.4%[1.84 µM]	25.2	?	-4.6%	2.2%
O=C(NCC1CCCO1)c1csc2c1CCCCC2 (stereo unspecified)	2.59µM*	1.5%	-0.8	i	27.1%	.
COc1ccc(OCCCn2c(CCNC(=O)C3CCCCC3)nc3ccccc32)cc1	.	.	.	.	.	1.4%
NC(=O)c1nsc(C(=O)N(c2ccccc2F)C(C(=O)NCc2ccc(F)cc2)c2ccc(O)cc2)c1N (stereo unspecified)	23.1µM*	?	-100.2*	i	?	-1.5%
CC(=O)N1c2ccc(S(=O)(=O)N3CCCC(C(=O)NCc4ccccc4Cl)C3)cc2CC1C (stereo unspecified)	?	-9.0%	-55.1*	i	-8.3%	0.4%
Cc1cc(C)n(-c2nc(SCCN(C)C)c3c4c(sc3n2)CCCC4)n1	?	?	-77.5*	?	?	5.4%[38.3 µM]
COc1ccc(NC(=O)C(Cc2ccccc2)n2cccc2)cc1 (stereo unspecified)	-14.0%	-6.5%	-73.2*	i	5.0%	0.6%
Cc1nc2ccccc2n1Cc1ccccc1	-0.5%	-3.1%	53.5	?	.	1.9%
Cc1cc(=O)[nH]c2nnc(SCc3ccc(Cl)cc3Cl)n12	.	.	.	.	.	7.9%
CC(=O)NC(c1ccco1)c1cc(Cl)c2ccccc2c1O (stereo unspecified)	?	?	.	i	-11.3%	2.9%
Cc1c(CCNC(=O)C(C)(C)C)sc2nc(-c3ccc(F)cc3)nn12	.	.	.	.	.	-0.7%
Nc1ncnc(N2CCOCC2)c1N	0.7%	20.6µM*	13.3	i	13.3%	1.9%
C=CCNc1nc(NCCNC(C)=O)c2sc(-c3ccccc3)cc2n1	.	.	-3.0	?	-14.7%	0.9%
CC(=O)N1c2ccc(S(=O)(=O)N3CCC(C(=O)NCc4ccc(C)cc4)CC3)cc2CC1C (stereo unspecified)	12.2%	6.0%	19.7	i	-7.1%	-1.4%
CC[C@]1(O)CC2CN(CCc3c([nH]c4ccccc34)[C@@](C(=O)OC)(c3cc4c(cc3OC)N(C)[C@H]3[C@@](O)(C(=O)OC)[C@H](OC(C)=O)[C@]5(CC)C=CCN6CC[C@]43[C@@H]65)C2)C1 (stereo partly specified)	?	0.75µM*	.	.	.	5.6%
O=C(Nc1cc(Cl)ccc1O)c1snnc1-c1ccccc1	?	0.8%	-90.1*	?	?	11.2µM*
SMILES	MCF10A rerep	SW480 rereplic	IL1B secr inh	ATXN viability	ATXN2 expr inh	PINK1 modulator
COc1ccc(N2C(=O)c3ccc(C(=O)Nc4ccccc4O)cc3C2=O)cc1	2.91µM*	-40.7%	-10.6	i	-19.8%	6.3%
CN(C)S(=O)(=O)Oc1cccc(C(=O)Nc2ccc(Cl)cc2)c1	?	-4.5%	-62.9*	?	42.3%	-0.4%
COc1cccc(CN(C)Cc2cc(=O)oc3c(C)c(C)ccc23)c1	13.3%	-9.9%	13.9	i	50.8%	0.1%
CCC1=C[C@@H]2CN(C1)Cc1c([nH]c3ccccc13)[C@@](C(=O)OC)(c1cc3c(cc1OC)N(C)[C@@H]1[C@@](O)(C(=O)OC)[C@H](OC(C)=O)[C@]4(CC)C=CCN5CC[C@]31[C@@H]54)C2	67.1%	1.19µM*	.	.	?	.
O=C(NCc1ccccc1)c1nc(S(=O)(=O)Cc2ccc(F)cc2)ncc1Cl	.	.	.	.	.	0.4%
COc1ccc(Cc2c(C)nc(N)nc2Cl)cc1	?	16.9%	0.0	i	-6.4%	0.1%
COC(=O)N(C)C[C@H]1OCc2cn(nn2)CCCC(=O)N([C@@H](C)CO)C[C@@H]1C	.	.	16.9	i	1.9%	0.4%
COC(=O)CSc1ccc(-c2nc3ccc(C)cc3[nH]2)cn1	?	-2.5%	-89.6*	i	6.9%	2.8%
O=C(CSC1=NCCS1)N1N=C(c2cccs2)CC1c1ccc(F)cc1 (stereo unspecified)	.	.	-65.7*	?	.	-0.1%
O=C(NCC1CCN(Cc2cccc(Cl)c2)CC1)Nc1ccc(F)c(Cl)c1	.	.	.	22.4µM*	?	20.4%
COc1ccc(-c2nc(NC(=O)C3CC(=O)N(Cc4ccco4)C3)sc2C)cc1 (stereo unspecified)	?	6.6%	-28.0	i	-34.5%	1.3%
COC(=O)c1ccc(CN(c2ccc(C(=O)O)c(O)c2)S(=O)(=O)c2ccc(Cl)c([N+](=O)[O-])c2)cc1	3.66µM*	-0.8%	-85.7*	i	?	11.2%
Cc1ccc(C)c(S(=O)(=O)N2CCCC2CNC(=O)C(=O)Nc2ccccc2)c1 (stereo unspecified)	.	.	0.0	?	.	2.2%
COc1ccc(C(=O)c2sc3nc(C)cc(-c4cccs4)c3c2N)cc1	?	20.6µM*	?	.	.	0.5%
Cc1ccc(-c2nnc(Nc3ccccc3O)c3ccccc23)cc1	.	.	.	i	-10.9%	4.2%
Cc1ncc2c(c1CNC(=O)c1ccc3c(c1)OCO3)CCN(C(=O)c1cc3ccccc3o1)C2	.	.	.	?	.	0.2%
N#C/C(=C\c1ccc(Cl)cc1)c1nc(-c2cc3ccccc3oc2=O)cs1	.	.	.	.	.	1.9%
CCCSCCCNC(=O)C1CCN(C(=O)c2cnn(-c3ccccc3)c2-n2cccc2)CC1	.	.	.	i	-19.3%	0.8%
Cc1ccc(OCCCCN2CCC(C)CC2)c(Br)c1	15.1%	4.5%	-28.5	i	-20.9%	3.8%
CCOC(=O)C1=C(CSc2nc(-c3ccccc3)ccc2C#N)OC(N)=C(C#N)C1c1ccc(OC)cc1 (stereo unspecified)	16.4µM*	?	29.7	i	87.5%	1.2%
CCc1ccc(-n2nnc(-c3nc(-c4ccc(C)cc4)no3)c2N)cc1	.	.	.	.	.	0.3%
COc1ccc(NC(=O)Nc2cc(C)ccc2F)cc1OC	-1.9%	-3.4%	-50.6*	i	54.4%	1.2%

Bioassay records deposited in PubChem BioAssay by National Center for Advancing Translational Sciences (NCATS).
